From the supplement of paper PMC8728848
The sample as a whole holds a higher share of the strongest signals than the screen did.

What was measured:
Assay in all cases: glycan array binding signal (z-score within array); higher = stronger binding
Details in all cases: glycan notation: IUPAC condensed, linker removed
[1] = target: Fuc(a1-2)Gal(b1-3)GalNAc(a1-3)[Fuc(a1-2)]Gal(b1-4)Glc
Procedure, shortened: (§1)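 Negative Z-scores can be read as non-binding. The Z-score is calculated within each array and then averaged across arrays of one protein sequence at different concentrations or buffers and across linkers. Arrays, 3228 in all, were curated from the Consortium for Functional Glycomics database and kept only where the protein sequence was available.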

[2] = target: Fuc(a1-2)Gal(b1-3)GlcNAc(b1-3)GalNAc
Procedure, shortened: as §1

[3] = target: Fuc(a1-2)Gal(b1-3)[Fuc(a1-4)]GlcNAc(b1-2)Man(a1-3)[Fuc(a1-2)Gal(b1-3)[Fuc(a1-4)]GlcNAc(b1-2)Man(a1-3)]Man(b1-4)GlcNAc(b1-4)GlcNAc
Procedure, shortened: as §1

[4] = target: Fuc(a1-2)Gal6S(b1-3)GlcNAc6S
Procedure, shortened: as §1

[5] = target: Fuc(a1-2)[Gal(a1-3)]Gal(b1-4)Glc
Procedure, shortened: as §1

[6] = target: Fuc(a1-2)[Gal(a1-3)]Gal(b1-4)GlcNAc(b1-2)Man(a1-3)[Fuc(a1-2)[Gal(a1-3)]Gal(b1-4)GlcNAc(b1-2)Man(a1-6)]Man(b1-4)GlcNAc(b1-4)[Fuc(a1-6)]GlcNAc
Procedure, shortened: as §1

[7] = target: Fuc(a1-2)[Gal(a1-3)]Gal(b1-4)GlcNAc(b1-3)[Fuc(a1-2)[Gal(a1-3)]Gal(b1-4)GlcNAc(b1-6)]GalNAc
Procedure, shortened: as §1

[8] = target: Fuc(a1-2)[Gal(a1-3)]Gal(b1-4)[Fuc(a1-3)]GlcNAc(b1-3)GalNAc
Procedure, shortened: as §1

[9] = target: Fuc(a1-2)[GalNAc(a1-3)]Gal(b1-3)GalNAc(a1-3)[Fuc(a1-2)]Gal(b1-4)GlcNAc
Procedure, shortened: as §1

[10] = target: Fuc(a1-2)[GalNAc(a1-3)]Gal(b1-3)GlcNAc(b1-2)Man(a1-3)[Fuc(a1-2)[GalNAc(a1-3)]Gal(b1-3)GlcNAc(b1-2)Man(a1-6)]Man(b1-4)GlcNAc(b1-4)GlcNAc
Procedure, shortened: as §1

[11] = target: Fuc(a1-2)[GalNAc(a1-3)]Gal(b1-4)[Fuc(a1-3)]GlcNAc(b1-3)GalNAc
Procedure, shortened: as §1

[12] = target: Fuc(a1-3)[Gal(b1-4)]Glc6S
Procedure, shortened: as §1

[13] = target: Fuc(a1-3)[Gal3S(b1-4)]Glc
Procedure, shortened: as §1

[14] = target: Fuc(b1-3)GlcNAc
Procedure, shortened: as §1

[15] = target: Gal(a1-4)Gal(b1-4)GlcNAc(b1-3)Gal(b1-4)Glc
Procedure, shortened: as §1

[16] = target: Gal(b1-3)GlcNAc(b1-2)Man(a1-3)[Gal(b1-3)GlcNAc(b1-2)Man(a1-6)]Man(b1-4)GlcNAc(b1-4)GlcNAc
Procedure, shortened: as §1

[17] = target: Gal(b1-3)[Fuc(a1-4)]GlcNAc(b1-2)Man
Procedure, shortened: as §1

[18] = target: Gal(b1-4)GlcNAc(b1-2)Man(a1-3)[Gal(b1-4)GlcNAc(b1-2)Man(a1-6)][GlcNAc(b1-4)]Man(b1-4)GlcNAc(b1-4)[Fuc(a1-6)]GlcNAc
Procedure, shortened: as §1

[19] = target: Gal3S(b1-4)[Fuc(a1-3)]GlcNAc6S
Procedure, shortened: as §1

[20] = target: Gal3S6S(b1-4)GlcNAc
Procedure, shortened: as §1

[21] = target: Gal3S6S(b1-4)GlcNAc6S
Procedure, shortened: as §1

[22] = target: Gal4S(b1-4)GlcNAc
Procedure, shortened: as §1

[23] = target: Gal6S(b1-4)GlcNAc6S
Procedure, shortened: as §1

[24] = target: GalNAc(a1-3)Gal
Procedure, shortened: as §1

[25] = target: GalNAc(b1-4)GlcNAc(b1-3)GalNAc(b1-4)GlcNAc
Procedure, shortened: as §1

[26] = target: GalNAc4S6S(b1-4)GlcNAc
Procedure, shortened: as §1

[27] = target: GlcNAc(b1-2)Gal(b1-3)GalNAc
Procedure, shortened: as §1

[28] = target: GlcNAc(b1-3)Fuc
Procedure, shortened: as §1

[29] = target: GlcNAc(b1-3)Gal(b1-4)GlcNAc(b1-2)Man(a1-3)[GlcNAc(b1-3)Gal(b1-4)GlcNAc(b1-2)Man(a1-6)]Man(b1-4)GlcNAc(b1-4)GlcNAc
Procedure, shortened: as §1

[30] = target: GlcNAc(b1-3)Gal(b1-4)GlcNAc(b1-3)Gal(b1-4)GlcNAc(b1-2)[GlcNAc(b1-3)Gal(b1-4)GlcNAc(b1-3)Gal(b1-4)GlcNAc(b1-6)]Man(a1-6)[GlcNAc(b1-3)Gal(b1-4)GlcNAc(b1-3)Gal(b1-4)GlcNAc(b1-2)Man(a1-3)]Man(b1-4)GlcNAc(b1-4)[Fuc(a1-6)]GlcNAc
Procedure, shortened: as §1

[31] = target: GlcNAc(b1-3)Gal(b1-4)GlcNAc(b1-3)Gal(b1-4)GlcNAc(b1-3)GalNAc
Procedure, shortened: as §1

[32] = target: GlcNAc(b1-3)Gal(b1-4)GlcNAc(b1-6)[GlcNAc(b1-3)Gal(b1-3)]GalNAc
Procedure, shortened: as §1

[33] = target: GlcNAc6S(b1-3)Gal(b1-4)GlcNAc
Procedure, shortened: as §1

[34] = target: Man(a1-2)Man(a1-3)Man
Procedure, shortened: as §1

[35] = target: Neu5Ac(a2-3)Gal(b1-4)GlcNAc(b1-2)Man
Procedure, shortened: as §1

[36] = target: Neu5Ac(a2-3)Gal(b1-4)GlcNAc(b1-6)[Gal(b1-3)]GalNAc
Procedure, shortened: as §1

[37] = target: Neu5Ac(a2-3)Gal(b1-4)[Fuc(a1-3)]GlcNAc(b1-3)Gal(b1-4)[Fuc(a1-3)]GlcNAc(b1-3)Gal(b1-4)[Fuc(a1-3)]GlcNAc
Procedure, shortened: as §1

[38] = target: Neu5Ac(a2-3)[GalNAc(b1-4)]Gal(b1-4)Glc
Procedure, shortened: as §1

[39] = target: Neu5Ac(a2-6)Gal(b1-4)GlcNAc(b1-2)Man(a1-3)[GlcNAc(b1-2)Man(a1-6)]Man(b1-4)GlcNAc(b1-4)GlcNAc
Procedure, shortened: as §1

[40] = target: Neu5Ac(a2-6)Gal(b1-4)GlcNAc(b1-2)Man(a1-6)Man(b1-4)GlcNAc(b1-4)GlcNAc
Procedure, shortened: as §1

[41] = target: Neu5Ac(a2-6)Gal(b1-4)GlcNAc(b1-2)Man(a1-6)[Man(a1-3)]Man(b1-4)GlcNAc(b1-4)GlcNAc
Procedure, shortened: as §1

[42] = target: Neu5Ac(a2-6)Gal(b1-4)GlcNAc(b1-6)[Gal(b1-3)GlcNAc(b1-3)]Gal(b1-4)Glc
Procedure, shortened: as §1

[43] = target: Neu5Ac(a2-6)GlcNAc(b1-4)GlcNAc
Procedure, shortened: as §1

[44] = target: Neu5Ac(a2-8)Neu5Ac(a2-3)[GalNAc(b1-4)]Gal(b1-4)Glc
Procedure, shortened: as §1

[45] = target: Neu5Ac9Ac(a2-6)Gal(b1-4)GlcNAc
Procedure, shortened: as §1

B1: Wzz (Escherichia coli) (protein)
chain: MRTWKFPSVRVMMRVENNNVSGQNHDPEQIDLIDLLVQLWRGKMTIIISVIVAIVLAIGYLAVAKEKWTSTAIITQPDVGQIAGYNNAMNVIYGQAAPKVSDLQETLIGRFSSAFSALAETLDNQEEPEKLTIEPSVKNQQLPLTVSYVGQTAEGAQMKLAQYIQQVDDKVNQELEKDLKDNIALGRKNLQDSLRTQEVVAQEQKDLRIRQIQEALQYANQAQVTKPQIQQTGEDITQDTLFLLGSEALESMIKHEATRPLVFSSNYYQTRQNLLDIDNLDVDKLDIHAYLYVMKPTLPIRRDSPKKAITLILAVLLGGMVGAGIVLGRNALRNYNAK
- glycan array binding signal (z-score) [1]: 0.119
- glycan array binding signal (z-score) [2]: -0.55
- glycan array binding signal (z-score) [3]: 0.002
- glycan array binding signal (z-score) [4]: 2.91
- glycan array binding signal (z-score) [5]: 0.055
- glycan array binding signal (z-score) [6]: -0.233
- glycan array binding signal (z-score) [7]: 0.857
- glycan array binding signal (z-score) [8]: 1.59
- glycan array binding signal (z-score) [9]: 1.11
- glycan array binding signal (z-score) [10]: -0.965
- glycan array binding signal (z-score) [11]: 0.633
- glycan array binding signal (z-score) [12]: 1.46
- glycan array binding signal (z-score) [13]: -0.538
- glycan array binding signal (z-score) [14]: 0.034
- glycan array binding signal (z-score) [15]: 0.032
- glycan array binding signal (z-score) [16]: 1.41
- glycan array binding signal (z-score) [17]: 2.68
- glycan array binding signal (z-score) [18]: -0.511
- glycan array binding signal (z-score) [19]: 2.08
- glycan array binding signal (z-score) [20]: 0.861
- glycan array binding signal (z-score) [21]: 16.9
- glycan array binding signal (z-score) [22]: -0.728
- glycan array binding signal (z-score) [23]: 4.99
- glycan array binding signal (z-score) [24]: -0.563
- glycan array binding signal (z-score) [25]: -0.667
- glycan array binding signal (z-score) [26]: 5.1
- glycan array binding signal (z-score) [27]: -0.1
- glycan array binding signal (z-score) [28]: 0.1
- glycan array binding signal (z-score) [29]: -0.684
- glycan array binding signal (z-score) [30]: -0.222
- glycan array binding signal (z-score) [31]: 0.801
- glycan array binding signal (z-score) [32]: -0.084
- glycan array binding signal (z-score) [33]: 0.081
- glycan array binding signal (z-score) [34]: -0.72
- glycan array binding signal (z-score) [35]: 2.37
- glycan array binding signal (z-score) [36]: -0.035
- glycan array binding signal (z-score) [37]: -1.71
- glycan array binding signal (z-score) [38]: -0.397
- glycan array binding signal (z-score) [39]: 1.21
- glycan array binding signal (z-score) [40]: 2.29
- glycan array binding signal (z-score) [41]: 1.66
- glycan array binding signal (z-score) [42]: -0.436
- glycan array binding signal (z-score) [43]: 0.29
- glycan array binding signal (z-score) [44]: 1.61
- glycan array binding signal (z-score) [45]: -0.542
